Assay outcomes (PubChem)
SRC3 inh – inhibitors of human steroid receptor coactivator 3 (SRC3). Q9Y6Q9. HEK293 GAL4-SRC3 luciferase reporter, luminescence. inhibition, % at 3.6 µM. hit rate 0.17% among 360,000. AID 588352;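 active = inhibition above a per-campaign cutoff, the mean of all compounds plus 3 SD, cut at about 60% in these data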;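 also: higher means less SRC3-driven luciferase light from the GAL4 reporter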
Gli-Sufu block – Gli-Sufu pathway antagonism; Sufu-KO-LIGHT fibroblasts, Gli luciferase reporter luminescence; AID 588413; hit rate 0.74% among 340,000; inhibition, % at 5 µM;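 active = inhibition above about 55%, limit read from the data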
COUP-TFII inh – NR2F2 (human) inhibition, primary screen. P24468. HEK293T NGFI-A luciferase reporter, luminescence. inhibition, % at 8.6 µM. hit rate 0.7% among 370,000. AID 686940;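 active = inhibition above a per-plate cutoff, mean inhibition of test wells between control levels plus 3 SD, cut at about 38% in these data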;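 also: cells cotransfected with COUP-TFII expression vector driving the NGFI-A reporter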
SRC2 inh – human SRC2 (NCOA2) inhibition | Q15596 | HEK293 GAL4-SRC2 luciferase reporter, luminescence | inhibition, % at 9 µM | hit rate 0.17% among 370,000;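 active = inhibition above the mean inhibition of all tested compounds plus 3 SD, set per campaign, cut at about 52% in these data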
SRC1 inh – inhibits human SRC1 coactivator; Q15788; HEK293 GAL4-SRC1 luciferase reporter, luminescence; inhibition, % at 3.6 µM; hit rate 0.12% among 360,000; AID 588354;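 active = inhibition above the campaign mean plus 3 SD, with each screening campaign given its own cutoff, cut at about 60% in these data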
Target sequence (Q15788 whole entry, looked up, the tested form may be a part): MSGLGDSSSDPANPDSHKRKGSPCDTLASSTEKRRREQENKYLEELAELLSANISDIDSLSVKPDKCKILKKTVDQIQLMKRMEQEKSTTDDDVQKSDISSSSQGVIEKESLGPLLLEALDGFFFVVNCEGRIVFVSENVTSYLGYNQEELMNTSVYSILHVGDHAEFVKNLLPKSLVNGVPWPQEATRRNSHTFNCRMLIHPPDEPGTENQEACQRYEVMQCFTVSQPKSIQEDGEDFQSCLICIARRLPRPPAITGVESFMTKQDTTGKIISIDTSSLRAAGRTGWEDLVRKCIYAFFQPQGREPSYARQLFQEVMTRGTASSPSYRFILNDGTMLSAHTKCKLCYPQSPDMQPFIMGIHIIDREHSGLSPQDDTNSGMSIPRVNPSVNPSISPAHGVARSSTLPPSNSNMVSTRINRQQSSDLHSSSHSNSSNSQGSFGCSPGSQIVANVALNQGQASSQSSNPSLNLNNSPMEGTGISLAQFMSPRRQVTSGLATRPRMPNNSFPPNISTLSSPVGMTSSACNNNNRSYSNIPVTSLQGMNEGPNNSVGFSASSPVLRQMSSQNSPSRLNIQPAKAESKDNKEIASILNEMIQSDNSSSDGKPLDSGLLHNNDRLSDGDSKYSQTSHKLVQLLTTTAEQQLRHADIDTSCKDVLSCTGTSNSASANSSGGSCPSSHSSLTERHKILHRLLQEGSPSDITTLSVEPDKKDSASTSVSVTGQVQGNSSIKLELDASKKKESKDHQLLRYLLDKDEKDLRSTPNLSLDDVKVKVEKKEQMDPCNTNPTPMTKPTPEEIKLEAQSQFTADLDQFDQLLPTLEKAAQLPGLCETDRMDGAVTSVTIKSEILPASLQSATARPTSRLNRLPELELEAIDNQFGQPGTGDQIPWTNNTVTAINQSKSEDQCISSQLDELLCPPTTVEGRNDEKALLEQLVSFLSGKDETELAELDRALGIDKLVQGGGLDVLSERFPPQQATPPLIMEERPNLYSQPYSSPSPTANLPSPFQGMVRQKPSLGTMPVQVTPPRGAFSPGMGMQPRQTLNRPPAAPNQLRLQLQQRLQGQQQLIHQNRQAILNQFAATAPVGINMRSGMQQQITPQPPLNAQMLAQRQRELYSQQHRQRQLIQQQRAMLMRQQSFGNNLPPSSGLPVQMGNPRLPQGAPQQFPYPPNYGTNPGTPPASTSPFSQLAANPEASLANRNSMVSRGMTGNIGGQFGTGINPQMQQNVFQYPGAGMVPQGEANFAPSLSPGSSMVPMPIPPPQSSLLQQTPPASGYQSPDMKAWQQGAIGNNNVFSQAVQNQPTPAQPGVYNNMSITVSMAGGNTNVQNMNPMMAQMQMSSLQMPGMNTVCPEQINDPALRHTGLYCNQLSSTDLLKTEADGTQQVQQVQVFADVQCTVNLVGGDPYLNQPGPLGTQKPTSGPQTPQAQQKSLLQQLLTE
NR5A2 inv ag – inverse agonists of human LRH-1 (NR5A2) | HEK293T StAR-luciferase reporter, LRH-1 transfected, 24 h | hit rate 0.13% among 360,000 | inhibition, % at 3.6 µM | O00482;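 active = inhibition above the mean inhibition of all tested compounds plus 3 SD, cut at about 73% in these data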
Gli-Sufu confirm – Gli-SUFU antagonism confirmation, single concentration; shares compounds with Gli-Sufu block; Sufu-KO-LIGHT cells, Gli luciferase reporter, luminescence; inhibition, % at 5 µM; hit rate 40% among 2,500; AID 602428;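 active = mean inhibition at 5 µM reaching about 45%, limit read from the data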
SufuKO cytotox – cytotoxic in Gli-SUFU antagonist counter-screen | hit rate 32% among 2,500 | shares compounds with Gli-Sufu block | Sufu-KO-LIGHT cells cytotoxicity, ATP luminescence | cytotoxicity, % at 5 µM;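 active = mean cytotoxicity at 5 µM above about 25%, limit read from the data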;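 also: cells exposed to compound overnight for roughly 16 to 18 hours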
Wnt3a counter – inhibits Wnt3a reporter, counter-screen for Gli-SUFU antagonists; shares compounds with Gli-Sufu block; Wnt-LIGHT cells, Wnt3a-driven luciferase reporter, luminescence; inhibition, % at 6.25 µM; hit rate 20% among 2,500; AID 651995;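 active = mean inhibition above about 25%, limit read from the data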
Large screens that a line does not name were inactive (follow-up assays come after a bar, where shown). In the library only some 1.3% were active in any assay of this set; here they are far more common.

Clc1ccc(C[n+]2cc(-c3ccccc3)n3c2CCC3)cc1Cl	Gli-Sufu block 59 | Gli-Sufu confirm 51 | SufuKO cytotox 37 | Wnt3a counter inactive
O=C(Cn1cc(C(F)(F)F)ccc1=O)N/N=C/c1ccc(Cl)c(Cl)c1	none | Gli-Sufu confirm inactive | SufuKO cytotox inactive | Wnt3a counter inactive
COc1ccc(OC)c(CN2C(=O)CCCC2(C)c2nnnn2C2CCCC2)c1 (stereo not drawn)	none (no result: SRC3 inh, Gli-Sufu block, SRC1 inh, NR5A2 inv ag)
CC1CCc2c(sc3nc(C4CC4)nc(N4CCN(C(=O)c5ccco5)CC4)c23)C1 (stereo not drawn)	Gli-Sufu block 77 | Gli-Sufu confirm 81 | SufuKO cytotox 32 | Wnt3a counter inactive
COC(=O)C1CN(Cc2cn(Cc3ccc(F)cc3)nn2)CCS(=O)(=O)N1Cc1ccccc1 (stereo not drawn)	none (no result: SRC3 inh, Gli-Sufu block, SRC1 inh, NR5A2 inv ag)
COc1cc(-c2noc(C)c2/C=C/c2ccc(OC(C)=O)cc2)cc(OC)c1OC	none | Gli-Sufu confirm 69 | SufuKO cytotox 58 | Wnt3a counter inactive
NC(=O)c1ccc(N2CCCCC2)c(N2C(=O)C3CC=CCC3C2=O)c1 (stereo not drawn)	none | Gli-Sufu confirm inactive | SufuKO cytotox inactive | Wnt3a counter inactive
Cc1ccc2oc(=O)c3cnn(CC(=O)NC4CCCCC4C)c3c2c1 (stereo not drawn)	Gli-Sufu block 99 | Gli-Sufu confirm inactive | SufuKO cytotox inactive | Wnt3a counter inactive
C[C@H]1[C@H](NC(=O)c2ccc(C(F)(F)F)cc2)CC[C@@]23CCCN2C(=O)CCC[C@@H]13	none (no result: SRC3 inh, Gli-Sufu block, SRC2 inh, SRC1 inh, NR5A2 inv ag)
CCOC(=O)c1c(C)[nH]c(C(=O)N/N=C/c2ccc(Br)cc2)c1C	none | Gli-Sufu confirm 50 | SufuKO cytotox 61 | Wnt3a counter inactive
CC(=O)OCc1cc(-c2nc3ccccc3[nH]c2=O)nn1-c1ccc(Cl)cc1	none | Gli-Sufu confirm inactive | SufuKO cytotox inactive | Wnt3a counter inactive
CCC1(O)C(=O)OCc2c1cc1n(c2=O)Cc2cc3cc(O)ccc3nc2-1 (stereo not drawn)	SRC3 inh 78, NR5A2 inv ag 92 | Gli-Sufu confirm 64 | SufuKO cytotox 51 | Wnt3a counter inactive
COc1ccc(-c2c[n+](CC(=O)c3ccccc3)c3n2CCCCC3)cc1	none | Gli-Sufu confirm 55 | SufuKO cytotox inactive | Wnt3a counter inactive
COc1ccccc1CCNC(=O)C(C)n1nc(C)c2c(C)n(-c3ccccc3)nc2c1=O (stereo not drawn)	none
O=C(Nc1ccc(F)cc1)N[C@@H]1C[C@@H]2O[C@H](CO)CC[C@@H]2O[C@@H]1CCc1ccc(C2=CCCC2)cc1	none (no result: SRC3 inh, Gli-Sufu block, SRC1 inh, NR5A2 inv ag)
CCCCn1c(=O)[nH]c(=O)c2c1nc(-c1ccc(-c3ccccc3)cc1)n2C	none | Gli-Sufu confirm inactive | SufuKO cytotox inactive | Wnt3a counter inactive
Cn1c(C(=O)N2CCN(c3nc4ccccc4s3)CC2)cc2sccc21	none
NC(=S)N/N=C/c1cccc(O)c1O	Gli-Sufu block 82 | Gli-Sufu confirm inactive | SufuKO cytotox inactive | Wnt3a counter inactive
COc1ccc(-c2noc(C3CCCN(C(=O)NC4CCC(C)CC4)C3)n2)cc1 (stereo not drawn)	none (no result: SRC3 inh, Gli-Sufu block, SRC1 inh, NR5A2 inv ag)
C/C(=N\NC(=O)C(C)Oc1ccc([N+](=O)[O-])cc1)c1ccccn1 (stereo not drawn)	Gli-Sufu block 88 | Gli-Sufu confirm 85 | SufuKO cytotox 33 | Wnt3a counter 56
FC(F)(F)c1cnc(N2CCN(C(=S)NCc3ccccc3)CC2)c(Cl)c1	none
COC(=O)c1cc(C(=O)c2ccccc2)n2c(=O)/c(=C\N(C)C)sc12	none (no result: SRC3 inh, SRC1 inh, NR5A2 inv ag)
S=C(Nc1ccc2nc(-c3ccccn3)c(-c3ccccn3)nc2c1)N1CCCCC1	none (no result: COUP-TFII inh, SRC2 inh) | Gli-Sufu confirm inactive | SufuKO cytotox inactive | Wnt3a counter inactive
CSc1ncc(Cl)c(C(=O)Nc2nnc(SC)s2)n1	none
CCCCN1CN2Cc3cc(OC)ccc3C2CS1(=O)=O (stereo not drawn)	none (no result: SRC3 inh, Gli-Sufu block, SRC1 inh, NR5A2 inv ag)
Cc1ccc(-c2c[n+](CC(=O)c3ccc(Br)cc3)c3n2CCCCC3)cc1	Gli-Sufu block 77 | Gli-Sufu confirm 78 | SufuKO cytotox 33 | Wnt3a counter inactive
c1ccc(CCn2nnc(-c3ccc(N4CCOCC4)cc3)n2)cc1	none (no result: SRC3 inh, Gli-Sufu block, SRC1 inh, NR5A2 inv ag)
CCOC(=O)c1ccc(NC(=O)c2ccc[n+]([O-])c2)cc1	Gli-Sufu block 58 | Gli-Sufu confirm inactive | SufuKO cytotox inactive | Wnt3a counter inactive
CCCC(=O)Nc1c2c(nn1-c1ccc(OC)cc1)CS(=O)C2 (stereo not drawn)	none | Gli-Sufu confirm inactive | SufuKO cytotox inactive | Wnt3a counter inactive
COc1ccc(C(=O)NCCN(C)C)c2nc3ccccc3cc12	Gli-Sufu block 64 | Gli-Sufu confirm 70 | SufuKO cytotox 38 | Wnt3a counter inactive
COc1ccccc1NC(=O)c1ccc2c(c1)N(CC#N)C(=O)C(C)(C)O2	none | Gli-Sufu confirm inactive | SufuKO cytotox inactive | Wnt3a counter inactive
CCc1nc(N2CCN(C(=O)c3ccco3)CC2)c2c3c(sc2n1)CCCC3	none
CCCC(=O)NC(c1ccc(C)cc1)c1ccc2cccnc2c1O (stereo not drawn)	SRC3 inh 68, Gli-Sufu block 89, SRC1 inh 65, NR5A2 inv ag 85 (no result: COUP-TFII inh, SRC2 inh) | Gli-Sufu confirm 85 | SufuKO cytotox 50 | Wnt3a counter 87
COC(=O)[C@]12C[C@H](CC(=O)NCc3ccc(C)o3)C(=O)N(Cc3ccc(Cl)cc3Cl)C1=C[C@H](COCc1ccccc1)O[C@@H]2C	none (no result: SRC3 inh, Gli-Sufu block, SRC1 inh, NR5A2 inv ag)
CCC(C)NS(=O)(=O)c1ccc(S(=O)(=O)N2CCCC3(CCCCC3)C2)cc1 (stereo not drawn)	none | Gli-Sufu confirm inactive | SufuKO cytotox 26 | Wnt3a counter inactive
COc1cccc2nc3c(C(=O)NCCN(C)C)cccc3cc12	Gli-Sufu block 70, SRC1 inh 63 | Gli-Sufu confirm 62 | SufuKO cytotox inactive | Wnt3a counter inactive
CCN(CC)CCCNC(=O)CC1Oc2ccccc2NC1=O (stereo not drawn)	none (no result: SRC3 inh, Gli-Sufu block, SRC1 inh, NR5A2 inv ag)
OCCN1CCN(Cc2cc(Cl)c3cccnc3c2O)CC1	none
Cc1ccc2nc(-c3cc(-c4ccccc4)no3)cn2c1	none
O=C(NCCc1cn2ccccc2n1)c1ccccc1F	none
Cc1ccc(CCNC(=O)C(C)n2nc(C)c3c(C)n(-c4ccccc4)nc3c2=O)cc1 (stereo not drawn)	none
Cc1ccccc1NC1=C/C(=N\S(=O)(=O)c2ccc(C(=O)O)cc2)c2ccccc2C1=O	none
Fc1ccc(Cn2nnnc2CN2CCN(C3CCCC3)CC2)cc1	Gli-Sufu block 93 | Gli-Sufu confirm inactive | SufuKO cytotox inactive | Wnt3a counter inactive
Cc1cccc(N2CN(Cc3cccnc3)CNC2=S)c1C	Gli-Sufu block 55 | Gli-Sufu confirm inactive | SufuKO cytotox inactive | Wnt3a counter inactive
C#CCNC(=O)C[C@H]1C[C@@]2(C(=O)OC)C(=C[C@H](C(C)C)O[C@@H]2C2CC2)N(Cc2cccc3ccccc23)C1=O	none (no result: SRC3 inh, Gli-Sufu block, SRC1 inh, NR5A2 inv ag)
